# Measured values reported in PubChem BioAssay (EPA / NIEHS).
# Records with an inconclusive call do not appear. Active and inactive are the calls of the source. How the source made its calls, unless noted: active means hit-call score of the fitted dose curve at least 0.9, where 1 is the maximum; inactive means score below 0.9.
# Experiments:
# [1] = molecular target: Peroxisome proliferator-activated receptor gamma (Homo sapiens) (UniProt P37231); assay: OT_PPARg_PPARgSRC1_0480: Odyssey Thera (OT) 8-hour Protein-Complementation Assay for Peroxisome Proliferator-activated Receptor Gamma / SRC-1 Co-activator (AID 2283387; active means hit-call score of the fitted dose curve at least 0.9, where 1 is the maximum;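 further: nuclear to cytoplasmic split Venus YFP fluorescence ratio reporting PPARg SRC-1 interaction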)
# Summary of the method: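 Split-YFP (IFP1/IFP2) PPARg/SRC-1 reporter, HEK293T, 37 °C, 5% CO2; 8 h compound; formaldehyde fix + Draq5; high-content imaging, N/C ratio, ≥350 cells/image, positive direction vs DMSO.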
# [2] = molecular target: Peroxisome proliferator-activated receptor gamma (Homo sapiens) (UniProt P37231); assay: OT_PPARg_PPARgSRC1_1440: Odyssey Thera (OT) 24-hour Protein-Complementation Assay for Peroxisome Proliferator-activated Receptor Gamma/ SRC-1 Co-activator (AID 2283388; active means hit-call score of the fitted dose curve at least 0.9, where 1 is the maximum;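 further: nuclear to cytoplasmic ratio of reconstituted Venus YFP fluorescence in fixed imaged cells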)
# Summary of the method: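 Protein-fragment complementation between PPARg and coactivator SRC-1 was measured by fluorescence imaging in transiently transfected HEK293T cells after 24 h treatment. Signal was quantified as N/C ratio in the 488 nm channel, with DMSO as negative control.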
# [3] = read-out: Tumor necrosis factor receptor superfamily member 6 (Homo sapiens) (UniProt P25445); assay: LTEA_HepaRG_FAS: Life Technologies and Expression Analysis (LTEA) Assay for Fas cell surface death receptor (FAS) using HepaRG (AID 2283447); settings: mRNA level, 48 h; actives raise or lower the signal
# Summary of the method: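 Differentiated human HepaRG cells, pre-cultured 48 h, were exposed in duplicate for 48 h to 8-point half-log concentrations (top 100 uM, 0.5% DMSO) in serum-free induction medium; FAS mRNA measured by qRT-PCR, normalized to ACTB/GAPDH/POLR2A, bidirectional fit versus DMSO.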
# [4] = read-out: Fatty acid synthase (Homo sapiens) (UniProt P49327); assay: LTEA_HepaRG_FASN: Life Technologies and Expression Analysis (LTEA) Assay for Fatty Acid Synthase (FASN) using HepaRG (AID 2283448); settings: mRNA level, 48 h; actives raise or lower the signal
# Summary of the method: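 Cells were plated, cultured 48 h, switched to serum-free induction medium, then dosed in duplicate (max 100 uM, half-log dilutions, 0.5% DMSO) for 48 h. RNA was then isolated and FASN quantified by qRT-PCR.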
# [5] = read-out: Cyclin Dependent Kinase Inhibitor 1A (CDKN1A), CDKN1A (gene 1026); assay: LTEA_HepaRG_CDKN1A: Life Technologies and Expression Analysis (LTEA) Assay for Cyclin Dependent Kinase Inhibitor 1A (CDKN1A) using HepaRG (AID 2283450); settings: mRNA level, 48 h; actives raise or lower the signal
# Summary of the method: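 Read-out is CDKN1A mRNA by TaqMan qRT-PCR, normalized to three housekeeping genes and fitted in both directions against the DMSO baseline. Human HepaRG cells were treated 48 h with test chemicals up to 100 uM in half-log steps, 0.5% DMSO.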
# [6] = read-out: Cyclin D1 (CCND1), CCND1 (gene 595); assay: LTEA_HepaRG_CCND1: Life Technologies and Expression Analysis (LTEA) Assay for Cyclin D1 (CCND1) using HepaRG (AID 2283451); settings: mRNA level, 48 h; actives raise or lower the signal
# Summary of the method: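 HepaRG plated 48 h, medium switched to serum-free induction medium, chemicals added in duplicate (top 100 uM, half-log steps, 0.5% DMSO) for 48 h, cells lysed, RNA measured by TaqMan qRT-PCR.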
# [7] = read-out: catalase (CAT), CAT (gene 847); assay: LTEA_HepaRG_CAT: Life Technologies and Expression Analysis (LTEA) Assay for catalase (CAT) using HepaRG (AID 2283452); settings: mRNA level, 48 h; actives raise or lower the signal;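 on AC50: TaqMan qRT-PCR signal normalized to ACTB GAPDH and POLR2A housekeeping genes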
# Summary of the method: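 Differentiated HepaRG cells in serum-free induction medium were dosed 48 h in duplicate, eight half-log concentrations from 100 uM in 0.5% DMSO. Transcript measured by TaqMan qRT-PCR, normalised to ACTB/GAPDH/POLR2A, fitted bidirectionally against DMSO.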
# [8] = read-out: flavin-containing dimethylaniline monooxygenases 3 (FMO3), FMO3 (gene 2328); assay: LTEA_HepaRG_FMO3: Life Technologies and Expression Analysis (LTEA) Assay for flavin-containing dimethylaniline monooxygenases 3 (FMO3) using HepaRG (AID 2283453); settings: mRNA level, 48 h; actives raise or lower the signal
# Summary of the method: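 FMO3 transcript quantified by TaqMan qRT-PCR against three housekeeping genes after 48 h chemical exposure of HepaRG cells. Eight-point half-log series, top 100 uM, 0.5% DMSO vehicle; phenobarbital 1mM induction control; up- or down-regulation fitted.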
# [9] = CEETOX_H295R_OHPREG: CeeTox H295R High-throughput Steroidogenesis Assay for OH-Pregnenolone (OHPREG) (AID 2283434); settings: actives raise or lower the signal
# Summary of the method: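 Readout: HPLC-MS/MS of 17alpha-hydroxypregnenolone in medium after 48 h chemical exposure of H295R cells pretreated with forskolin. Values fitted bidirectionally relative to DMSO; chemicals reducing viability to 20–70% were retested after 10-fold dilution.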
# [10] = CEETOX_H295R_OHPROG: CeeTox H295R High-throughput Steroidogenesis Assay for OH-Progesterone (OHPROG) (AID 2283435); settings: actives raise or lower the signal
# Summary of the method: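 Steps: seed H295R cells and adhere overnight; stimulate with 10 uM forskolin for 48 h; replace with chemical-containing medium (0.1% DMSO) for 48 h; extract medium with MTBE; quantify 17alpha-hydroxyprogesterone by reverse-phase C18 HPLC-MS/MS against a 7-point curve.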
# [11] = CEETOX_H295R_ESTRONE: CeeTox H295R High-throughput Steroidogenesis Assay for Estrone (AID 2283441); settings: actives raise or lower the signal
# Summary of the method: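 Estrone secreted into medium quantified by LC-MS/MS after dansyl chloride derivatization, following 48 h chemical exposure (0.1% DMSO final) of forskolin-prestimulated (10 uM, 48 h) H295R cells; gain or loss fitted against DMSO; MTT viability in same wells.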
# [12] = CEETOX_H295R_PROG: CeeTox H295R High-throughput Steroidogenesis Assay for Progesterone (PROG) (AID 2283442); settings: actives raise or lower the signal
# Summary of the method: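 Steps: seed H295R cells and let them adhere overnight; prime 48 h with 10 uM forskolin; dose with compound in DMSO at 0.1% final for 48 h; extract medium steroids with MTBE; measure progesterone by LC-MS/MS. MTT viability was run in the same wells.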
# [13] = read-out: Cyclin D2 (CCND2), CCND2 (gene 894); assay: LTEA_HepaRG_CCND2: Life Technologies and Expression Analysis (LTEA) Assay for Cyclin D2 (CCND2) using HepaRG (AID 2283449); settings: mRNA level, 48 h; actives raise or lower the signal;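 further: CCND2 transcript measured by TaqMan qRT-PCR and normalised to three housekeeping genes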
# Summary of the method: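 In this HepaRG study, an eight-point concentration series (max 100 uM, 0.5% DMSO) is applied for 48 h. CCND2 mRNA change is derived by qRT-PCR normalised to ACTB, GAPDH and POLR2A.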
# [14] = molecular target: Retinoic acid receptor RXR-alpha (Homo sapiens) (UniProt P19793); assay: OT_NURR1_NURR1RXRa_1440: Odyssey Thera (OT) 24-hour HEK293T Protein Complementation Assay for Nurr1/retinoid X receptor (RXR) (AID 2283386; active means hit-call score of the fitted dose curve at least 0.9, where 1 is the maximum)
# Summary of the method: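 Steps: fragment-tagged Nurr1 and RXRα expressed in HEK293T; compounds added; after 24 h, complemented reporter quantified by fluorescence intensity; signal increase over DMSO fitted as the single endpoint.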
# [15] = CEETOX_H295R_11DCORT: CeeTox H295R High-throughput Steroidogenesis Assay for 11-Deoxycortisol (11DCORT) (AID 2283432); settings: actives raise or lower the signal
# Summary of the method: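 Steroidogenesis in human H295R cells: 48 h chemical exposure after forskolin priming, 11-deoxycortisol measured by LC-MS/MS.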
# [16] = CEETOX_H295R_ANDR: CeeTox H295R High-throughput Steroidogenesis Assay for Androstenedione (ANDR) (AID 2283436); settings: actives raise or lower the signal;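 further: human H295R adrenal cells exposed for 48 h with androstenedione measured in medium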
# Summary of the method: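 Steroidogenesis in H295R adrenal cells after 48 h dosing; androstenedione quantified by LC-MS/MS, with DMSO as negative control and baseline for bidirectional curve fitting.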
# [17] = CEETOX_H295R_CORTIC: CeeTox H295R High-throughput Steroidogenesis Assay for Corticosterone (CORTIC) (AID 2283437); settings: actives raise or lower the signal;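 further: corticosterone secreted into medium quantified by mass spectrometry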
# Summary of the method: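 Steps: seed H295R, adhere overnight; 10 uM forskolin 48 h; replace with chemical (0.1% DMSO) 48 h; extract medium with MTBE; quantify corticosterone by HPLC-MS/MS; score bidirectionally vs DMSO.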
# [18] = CEETOX_H295R_CORTISOL: CeeTox H295R High-throughput Steroidogenesis Assay for Cortisol (AID 2283438); settings: actives raise or lower the signal
# Summary of the method: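 Cortisol synthesis by H295R cells is measured 48 h after chemical dosing, following a 48 h stimulation with 10 uM forskolin. Hormone is extracted and quantified by HPLC-MS/MS, and activity is fitted bidirectionally against the DMSO control.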
# [19] = CEETOX_H295R_DOC: CeeTox H295R High-throughput Steroidogenesis Assay for DOC (AID 2283439); settings: actives raise or lower the signal
# Summary of the method: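 Steps: seed H295R, adhere overnight; 10 uM forskolin 48 h; replace with chemical medium (0.1% DMSO) 48 h; collect medium, MTBE extraction, HPLC-MS/MS for DOC. Viability then checked by MTT; cytotoxic chemicals diluted until viability ≥70%.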
# Chain of Retinoic acid receptor RXR-alpha (Homo sapiens) (P19793 whole entry, looked up, the tested form may be a part): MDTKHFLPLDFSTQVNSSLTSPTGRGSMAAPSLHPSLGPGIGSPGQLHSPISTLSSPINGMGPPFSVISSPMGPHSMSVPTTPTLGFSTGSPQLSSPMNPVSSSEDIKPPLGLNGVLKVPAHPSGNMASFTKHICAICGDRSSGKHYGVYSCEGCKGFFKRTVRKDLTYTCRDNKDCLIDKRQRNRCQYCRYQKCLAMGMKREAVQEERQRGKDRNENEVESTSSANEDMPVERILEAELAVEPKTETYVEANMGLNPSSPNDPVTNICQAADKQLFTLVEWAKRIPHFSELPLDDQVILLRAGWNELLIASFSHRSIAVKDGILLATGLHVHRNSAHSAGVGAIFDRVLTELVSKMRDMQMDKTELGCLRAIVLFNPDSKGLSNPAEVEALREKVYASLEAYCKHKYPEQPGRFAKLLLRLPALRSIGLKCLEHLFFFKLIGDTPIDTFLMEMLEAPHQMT
# Chain of Peroxisome proliferator-activated receptor gamma (Homo sapiens) (P37231 whole entry, looked up, the tested form may be a part): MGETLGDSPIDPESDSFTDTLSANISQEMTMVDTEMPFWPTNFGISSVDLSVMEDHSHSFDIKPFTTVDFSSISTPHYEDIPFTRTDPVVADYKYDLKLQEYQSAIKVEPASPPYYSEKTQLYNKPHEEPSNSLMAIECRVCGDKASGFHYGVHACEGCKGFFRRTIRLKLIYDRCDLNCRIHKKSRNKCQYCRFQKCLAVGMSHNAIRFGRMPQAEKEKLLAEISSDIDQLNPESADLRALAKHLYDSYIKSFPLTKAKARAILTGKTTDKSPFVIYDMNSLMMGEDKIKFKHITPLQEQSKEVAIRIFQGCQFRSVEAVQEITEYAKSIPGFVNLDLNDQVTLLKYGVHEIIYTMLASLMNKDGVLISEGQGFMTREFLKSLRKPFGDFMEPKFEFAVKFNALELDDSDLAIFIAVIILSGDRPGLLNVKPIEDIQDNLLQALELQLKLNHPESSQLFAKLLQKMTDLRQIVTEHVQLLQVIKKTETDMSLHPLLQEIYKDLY
# Chain of Fatty acid synthase (Homo sapiens) (P49327 whole entry, looked up): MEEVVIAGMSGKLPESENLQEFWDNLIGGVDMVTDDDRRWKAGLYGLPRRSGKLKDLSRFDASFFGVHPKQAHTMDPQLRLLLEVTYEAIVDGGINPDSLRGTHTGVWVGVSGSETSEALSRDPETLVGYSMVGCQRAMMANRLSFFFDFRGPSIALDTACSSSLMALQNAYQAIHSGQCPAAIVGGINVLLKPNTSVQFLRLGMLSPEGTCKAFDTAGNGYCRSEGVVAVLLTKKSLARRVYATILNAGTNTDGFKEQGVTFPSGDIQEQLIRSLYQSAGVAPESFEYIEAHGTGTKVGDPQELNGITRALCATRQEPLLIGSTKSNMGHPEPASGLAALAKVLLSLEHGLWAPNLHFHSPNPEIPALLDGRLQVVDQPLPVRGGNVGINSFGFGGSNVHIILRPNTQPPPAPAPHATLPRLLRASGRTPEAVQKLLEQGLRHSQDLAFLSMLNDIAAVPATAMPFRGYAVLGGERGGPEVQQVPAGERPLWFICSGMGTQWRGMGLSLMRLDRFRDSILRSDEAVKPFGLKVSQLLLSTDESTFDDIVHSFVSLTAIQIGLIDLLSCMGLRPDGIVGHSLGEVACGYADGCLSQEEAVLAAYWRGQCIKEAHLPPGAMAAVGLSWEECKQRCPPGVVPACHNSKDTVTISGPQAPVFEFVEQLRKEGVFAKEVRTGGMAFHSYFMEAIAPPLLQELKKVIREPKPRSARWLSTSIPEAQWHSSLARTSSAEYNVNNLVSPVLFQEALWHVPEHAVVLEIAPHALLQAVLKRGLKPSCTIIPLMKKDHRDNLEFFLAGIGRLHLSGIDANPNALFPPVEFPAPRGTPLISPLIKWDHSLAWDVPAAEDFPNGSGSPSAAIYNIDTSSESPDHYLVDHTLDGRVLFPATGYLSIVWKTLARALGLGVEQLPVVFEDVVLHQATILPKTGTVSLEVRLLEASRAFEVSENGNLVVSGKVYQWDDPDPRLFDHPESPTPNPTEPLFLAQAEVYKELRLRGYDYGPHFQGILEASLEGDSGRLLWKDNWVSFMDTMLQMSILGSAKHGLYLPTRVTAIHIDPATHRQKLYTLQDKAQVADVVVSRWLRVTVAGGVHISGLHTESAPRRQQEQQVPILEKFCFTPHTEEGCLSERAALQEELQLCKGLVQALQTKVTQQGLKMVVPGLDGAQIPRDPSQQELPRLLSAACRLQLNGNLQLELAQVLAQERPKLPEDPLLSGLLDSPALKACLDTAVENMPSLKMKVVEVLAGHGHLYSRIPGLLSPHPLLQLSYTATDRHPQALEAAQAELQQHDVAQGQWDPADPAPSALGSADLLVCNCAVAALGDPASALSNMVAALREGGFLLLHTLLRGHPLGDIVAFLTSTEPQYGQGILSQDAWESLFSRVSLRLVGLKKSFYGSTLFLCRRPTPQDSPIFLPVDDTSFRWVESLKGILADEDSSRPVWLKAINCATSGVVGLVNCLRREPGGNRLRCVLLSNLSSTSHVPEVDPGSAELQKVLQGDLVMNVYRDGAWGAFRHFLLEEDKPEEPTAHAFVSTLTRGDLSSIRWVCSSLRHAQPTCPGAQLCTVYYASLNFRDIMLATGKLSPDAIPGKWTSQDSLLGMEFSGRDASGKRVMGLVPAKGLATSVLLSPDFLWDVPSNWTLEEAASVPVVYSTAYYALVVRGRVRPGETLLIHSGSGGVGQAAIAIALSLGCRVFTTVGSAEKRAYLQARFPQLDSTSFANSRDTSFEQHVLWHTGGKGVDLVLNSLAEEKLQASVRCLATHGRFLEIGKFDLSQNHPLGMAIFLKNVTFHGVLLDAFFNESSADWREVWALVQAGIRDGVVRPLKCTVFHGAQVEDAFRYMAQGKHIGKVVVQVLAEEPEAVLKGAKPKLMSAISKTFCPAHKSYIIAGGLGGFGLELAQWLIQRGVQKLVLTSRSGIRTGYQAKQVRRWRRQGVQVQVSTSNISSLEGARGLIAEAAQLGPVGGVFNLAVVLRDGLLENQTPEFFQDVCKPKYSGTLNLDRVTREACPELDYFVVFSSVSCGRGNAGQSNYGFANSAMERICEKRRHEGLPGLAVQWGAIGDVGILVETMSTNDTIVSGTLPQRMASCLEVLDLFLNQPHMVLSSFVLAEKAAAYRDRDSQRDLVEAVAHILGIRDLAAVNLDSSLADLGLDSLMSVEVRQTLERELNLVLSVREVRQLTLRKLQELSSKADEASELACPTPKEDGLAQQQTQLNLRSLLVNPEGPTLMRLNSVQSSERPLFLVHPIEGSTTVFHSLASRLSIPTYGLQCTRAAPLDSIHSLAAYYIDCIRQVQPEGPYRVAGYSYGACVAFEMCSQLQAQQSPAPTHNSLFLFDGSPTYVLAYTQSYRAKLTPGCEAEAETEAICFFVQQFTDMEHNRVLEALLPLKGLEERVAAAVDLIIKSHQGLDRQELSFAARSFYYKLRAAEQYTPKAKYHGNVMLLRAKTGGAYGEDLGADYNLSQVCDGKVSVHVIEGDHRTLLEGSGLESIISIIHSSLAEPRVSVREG
compound,measurement,setting,value
CCc1ccc(O)c(C(C)(C)C)c1,outcome,[1],inactive
same,outcome,[2],inactive
same,outcome,[3],inactive
same,outcome,[4],inactive
same,outcome,[5],inactive
same,outcome,[6],inactive
same,outcome,[7],inactive
same,outcome,[8],inactive
CCCCCCCC1CCC(=O)O1 (configuration not stated),outcome,[1],inactive
same,outcome,[2],inactive
same,outcome,[9],inactive
same,outcome,[10],inactive
same,outcome,[11],inactive
same,outcome,[12],inactive
same,outcome,[3],inactive
same,outcome,[4],inactive
same,outcome,[13],inactive
same,outcome,[5],inactive
same,outcome,[6],inactive
same,outcome,[7],inactive
same,outcome,[8],inactive
OCCNCCO,outcome,[14],inactive
same,outcome,[3],inactive
same,AC50,[4],9.92 µM (active)
same,outcome,[13],inactive
same,outcome,[5],inactive
same,outcome,[6],inactive
same,AC50,[7],50 µM (active)
same,outcome,[8],inactive
NC(=O)N(O)[C@@H]1COc2cc(OCc3ccccc3)ccc21,outcome,[14],inactive
same,outcome,[1],inactive
same,outcome,[2],inactive
same,outcome,[3],inactive
same,outcome,[4],inactive
same,outcome,[13],inactive
same,outcome,[5],inactive
same,outcome,[6],inactive
same,outcome,[7],inactive
same,outcome,[8],inactive
OC(CCl)CCl,outcome,[14],inactive
same,outcome,[1],inactive
same,outcome,[2],inactive
same,outcome,[3],inactive
same,outcome,[4],inactive
same,outcome,[13],inactive
same,outcome,[5],inactive
same,outcome,[6],inactive
same,outcome,[7],inactive
same,outcome,[8],inactive
Cn1c(=O)c2[nH]cnc2n(C)c1=O,outcome,[14],inactive
same,outcome,[1],inactive
same,outcome,[2],inactive
same,outcome,[3],inactive
same,outcome,[4],inactive
same,outcome,[13],inactive
same,outcome,[5],inactive
same,outcome,[6],inactive
same,outcome,[7],inactive
same,outcome,[8],inactive
CCCCOC(=O)c1ccccc1,outcome,[14],inactive
same,outcome,[1],inactive
same,outcome,[2],inactive
same,outcome,[3],inactive
same,outcome,[4],inactive
same,outcome,[13],inactive
same,outcome,[5],inactive
same,outcome,[6],inactive
same,outcome,[7],inactive
same,outcome,[8],inactive
CC(C)CC(C)O (configuration not stated),outcome,[14],inactive
same,outcome,[1],inactive
same,outcome,[2],inactive
same,outcome,[3],inactive
same,outcome,[4],inactive
same,outcome,[13],inactive
same,outcome,[5],inactive
same,outcome,[6],inactive
same,outcome,[7],inactive
same,outcome,[8],inactive
OCc1ccccc1,outcome,[14],inactive
same,outcome,[1],inactive
same,outcome,[2],inactive
same,outcome,[3],inactive
same,outcome,[4],inactive
same,outcome,[13],inactive
same,outcome,[5],inactive
same,outcome,[6],inactive
same,outcome,[7],inactive
same,outcome,[8],inactive
CCN(CC)C(=S)SSC(=S)N(CC)CC,outcome,[1],inactive
same,outcome,[2],inactive
same,outcome,[15],inactive
same,outcome,[9],inactive
same,outcome,[10],inactive
same,outcome,[16],inactive
same,outcome,[17],inactive
same,outcome,[18],inactive
same,outcome,[19],inactive
same,outcome,[11],inactive
same,outcome,[12],inactive
same,outcome,[3],inactive
same,outcome,[4],inactive
same,outcome,[13],inactive
same,outcome,[5],inactive
same,outcome,[6],inactive
same,outcome,[7],inactive
same,outcome,[8],inactive
